Results from PubChem BioAssay AID743287 (Broad Institute, 2014).
The campaign covered roughly 370,000 compounds. About 2,300 (0.62%) were called active. Shown is part of a subset that was picked to be rich in actives. Unmarked numbers belong to inactive results.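 The calls were made as follows: active = lowest replicate activation of at least 40%, so every replicate reaches that level; inactive = the rest.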

experiment: primary screen for activators of insulin secretion dependent on glucose, INS-1E cells, GLuc reporter luminescence (AID 743287); settings: INS-1E GLuc reporter insulin secretion, 2-3 h, at 16.6 µM, stronger effect = higher value;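 also: 0% = median of neutral control wells and 100% = median of IBMX positive control wells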

Row | SMILES | activation
1 | Cc1ccnc(NS(=O)(=O)c2ccc(NC(=O)c3oc4ccccc4c3C)cc2)n1 | -7.58%
2 | C[C@H]1CN([C@@H](C)CO)C(=O)c2cc(NC(=O)Cc3cn(C)c4ccccc34)ccc2O[C@@H]1CN(C)Cc1ccc(Cl)c(Cl)c1 | 7.56%
3 | COc1ccc2c3c(n(C)c2c1)[C@@H](CO)NCC31CN(S(=O)(=O)c2cccc(C)c2)C1 | 14.9%
4 | C[C@@H]1CN([C@H](C)CO)C(=O)c2cc(NC(=O)NC3CCCCC3)ccc2O[C@@H]1CN(C)S(C)(=O)=O | -8.57%
5 | CCOC(=O)c1sc2nc(C)nc(SCC(N)=O)c2c1C | 13.1%
6 | CCOC(=O)c1cc(S(=O)(=O)NCCc2ccc(OC)c(OC)c2)cn1C | 13.8%
7 | CCOc1ccc(CCNC(=O)COC(=O)CCS(=O)(=O)c2ccc(C)cc2)cc1OCC | 54.2% (active)
8 | COc1ccc(/C=C2/C(=O)OCc3cc(OC)c(OC)cc32)c(OC)c1 | 90.1% (active)
9 | C[C@@H]1CCCCO[C@@H](CN(C)S(=O)(=O)c2cn(C)cn2)[C@H](C)CN([C@@H](C)CO)C(=O)c2cc(NC(=O)Nc3ccccc3)ccc2O1 | 20.9%
10 | C[C@@H]1CN([C@H](C)CO)C(=O)c2cc(C#Cc3ccncc3)cnc2O[C@H]1CN(C)Cc1ccncc1 | 9.79%
11 | Cc1ccnc(NS(=O)(=O)c2ccc(NC(=O)c3oc4ccc(F)cc4c3C)cc2)n1 | 17.6%
12 | Cc1cc(C(=O)Nc2cccc3c2O[C@H](CN(C)C(=O)Nc2ccccc2)[C@@H](C)CN([C@H](C)CO)C3=O)n(C)n1 | 26.8%
13 | COc1ccccc1CNC(=O)CCCn1c(=O)c2ccccc2n(CC(=O)NC2CCCC2)c1=O | -9.86%
14 | C[C@H](CO)N1C[C@H](C)[C@@H](CN(C)C(=O)Nc2cc(F)ccc2F)Oc2cc(C#CC3CC3)ccc2S1(=O)=O | -8.09%
15 | C#CC(CCN1CCCCC1)(OC)c1ccccc1 (configuration not stated) | 17.7%
16 | CN(C)CCNC(=O)c1cccc(-c2cnc3c(NC=O)cc(-c4cccc(C(F)(F)F)c4)cn23)c1 | 52.7% (active)
17 | COc1cccc(-c2ccc(C#N)c(SCC(=O)NCCc3ccc(Cl)cc3)n2)c1 | 108% (active)
18 | O=c1c2ccccc2c(-c2ccccc2)nn1-c1ccccn1 | 53.1% (active)
19 | COc1cccc(S(=O)(=O)N2CCC3(CC2)CN[C@H](CO)c2c3c3ccc(OC)cc3n2C)c1 | -2.73%
20 | Cc1cccc(C)c1NC(=O)C1CCCN1C(=O)OC(C)(C)C (configuration not stated) | 2.21%
21 | C[C@H](CO)N1C[C@H](C)[C@@H](CN(C)C(=O)C2CC2)Oc2ncc(C#CC(C)(C)O)cc2C1=O | 3.22%
22 | COCC(=O)N(C)C[C@H]1Oc2cc(C#CC3CCCC3)ccc2S(=O)(=O)N([C@H](C)CO)C[C@@H]1C | -6.72%
